Compound activity: PubChem BioAssay, several laboratories
CCHF vOTU inh-1: CCHFV vOTU protease inhibition. 0.55% of 370,000 active. inhibition, % at 11.5 µM. AID 651958. Pep-AMC fluorescence; further: 0% = vehicle wells with enzyme and 100% = no enzyme wells
Mtb betalactam: beta-lactam sensitization of Mtb H37Rv. 0.27% of 330,000 active. inhibition, % at 25 µM. M. tuberculosis H37Rv growth with meropenem, percent inhibition; call rule not given here;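 further: growth measured after seven days incubation then overnight dye step; 0% = bacteria only wells and 100% = bacteria with antibiotic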
Mtb hypoxia rep: reduces hypoxia-regulated biosensor signal in M. tuberculosis; M. tuberculosis hypoxia-regulated fluorescent reporter, fluorescence; fluorescence inhibition, % (concentration not given with the values); 0.1% of 300,000 active; AID 1159583; in the data active means fluorescence inhibition mostly above about 23%, no sharp cut-off; inactive means mostly below about 17%
PfHsp40 rescue: restores yeast growth despite PfHsp40 toxicity; S. cerevisiae expressing PfHsp40, growth rescue, ATP luminescence; growth rescue, % at 12.5 µM; 0.68% of 340,000 active; AID 504582; in the data active means growth rescue above about 28%, passing the limit was not always enough;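 further: yeast W303a lacking pdr1 and pdr3 grown in galactose medium; growth measured after three days at 30 °C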
RecA intein inh: blocks M. tuberculosis RecA intein splicing; P9WHJ3; cell-free RecA intein splicing, fluorescence; inhibition, % (test concentration not listed); 0.75% of 290,000 active; in the data active means inhibition above about 30%;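 further: 0% = vehicle wells and 100% = reference inhibitor control wells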
Target sequence (P9WHJ3 whole entry, looked up): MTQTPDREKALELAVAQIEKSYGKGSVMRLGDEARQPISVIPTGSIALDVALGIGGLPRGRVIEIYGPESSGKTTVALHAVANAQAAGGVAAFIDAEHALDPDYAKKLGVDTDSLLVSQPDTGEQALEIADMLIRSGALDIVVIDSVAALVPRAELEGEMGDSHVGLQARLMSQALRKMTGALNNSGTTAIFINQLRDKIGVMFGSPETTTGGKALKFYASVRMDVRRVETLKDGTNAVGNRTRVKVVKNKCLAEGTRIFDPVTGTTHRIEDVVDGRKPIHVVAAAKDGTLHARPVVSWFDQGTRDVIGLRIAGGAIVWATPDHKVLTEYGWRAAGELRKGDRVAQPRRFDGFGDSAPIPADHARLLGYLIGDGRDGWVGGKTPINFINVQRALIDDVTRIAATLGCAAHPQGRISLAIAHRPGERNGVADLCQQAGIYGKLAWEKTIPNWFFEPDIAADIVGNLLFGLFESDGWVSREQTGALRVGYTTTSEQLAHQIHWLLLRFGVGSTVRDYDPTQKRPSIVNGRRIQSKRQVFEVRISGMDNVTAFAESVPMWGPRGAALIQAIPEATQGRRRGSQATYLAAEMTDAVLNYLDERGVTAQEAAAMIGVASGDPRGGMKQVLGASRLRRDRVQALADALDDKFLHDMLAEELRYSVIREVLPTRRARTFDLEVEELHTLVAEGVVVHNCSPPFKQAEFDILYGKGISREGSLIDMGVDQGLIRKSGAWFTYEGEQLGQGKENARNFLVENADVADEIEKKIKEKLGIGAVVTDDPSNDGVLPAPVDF
CCHF vOTU inh-2: CCHFV vOTU protease inhibition, confirmation. shares compounds with CCHF vOTU inh-1. Recombinant CCHFV vOTU, Pep-AMC fluorescence. inhibition, % at 11.5 µM. 17% of 1,900 active. AID 686976
* hit, by the source's call; x = no result given. Shown are actives, neighbours in structure and some others; about 1.7% of the full set was active somewhere. Unless noted, no stated cut-off is given here; in the data, active means inhibition above about 30%; inactive means the rest.

SMILES	CCHF vOTU inh-1	Mtb betalactam	Mtb hypoxia rep	PfHsp40 rescue	RecA intein inh	CCHF vOTU inh-2
CSc1ncccc1C(=O)OCC(=O)N1CC2(C)CC1CC(C)(C)C2 (stereo unspecified)	-7.8	3.8	7.4	0.9	x	x
CCOc1ccc(NS(=O)(=O)c2ccc(Cl)c(N=Nc3c(O)[nH]c(=S)[nH]c3=O)c2)cc1Br	33.0*	x	x	x	x	3.3
O=C(CSc1ccc(Cl)cc1)NN=Cc1ccc([N+](=O)[O-])o1	x	x	-1.6	x	x	x
CC[C@H](CO)Oc1cc(NCc2cccc(N)c2)c2ncn(C(C)C)c2c1	75.3*	x	x	x	x	56.8*
O=C1C=CC(=O)c2c(O)c(N3CCN(CCOCCO)CC3)c(Br)c(O)c21	111.1*	x	x	-0.4	x	103.6*
CC(=NNC(=O)c1cccs1)c1ccc2ccccc2c1	x	x	-2.5	x	x	x
CC(C)(C)NCCC(O)c1cc(C(F)(F)F)nc2c(C(F)(F)F)cccc12 (stereo unspecified)	30.4*	x	x	3.0	x	-18.4
O=C(NN=Cc1ccco1)c1cc(-c2ccncc2)nc2ccccc12	x	x	3.3	x	x	x
N#Cc1c(-c2cccs2)nc(SCC(=O)c2cccs2)[nH]c1=O	31.4*	-8.6	x	0.5	2.9	-3.3
Cn1cccc1CC(=O)NN=Cc1cccc([N+](=O)[O-])c1	x	x	-6.1	x	x	x
CCN(CC(=O)NCc1cccs1)C(=O)CCCOc1ccc(C(C)(C)C)cc1	30.7*	1.9	-1.3	0.7	x	-2.9
Cc1cc(OCC(=O)NNC(=S)NC(=O)c2ccc(Br)o2)ccc1Cl	35.8*	1.4	10.0	4.8	-0.6	-14.0
CC(=O)Oc1ccc(-c2csc(Nc3ccccn3)n2)cc1	42.1*	x	x	x	x	-1.9
CCCCCC1CN(Cc2ccccc2)C(=O)C1CC(=O)NCc1ccccc1 (stereo unspecified)	x	x	7.0	x	x	x
CN(Cc1ccccc1)C(=O)CN1CCCC1=O	-12.1	-6.5	-9.7	-0.8	1.9	x
Cc1ccc(/C=C(\CCC(=O)O)c2nc3ccccc3s2)cc1[N+](=O)[O-]	31.2*	5.5	-0.6	1.9	10.5	21.4
Cc1[nH][nH]c(=O)c1C(c1c(C)[nH][nH]c1=O)c1cn(Cc2ccc(Cl)c(Cl)c2)c2ccccc12	55.9*	4.0	2.2	1.1	0.9	8.6
CC(=O)c1ccc(NC(=O)C2=CC(c3ccco3)=NS(=O)(=O)N2C)cc1	33.1*	-0.1	6.3	0.5	-2.1	-1.2
Cc1ccc(S(=O)(=O)N=C(c2ccccc2)N(C)S(=O)(=O)c2ccccc2)cc1	x	x	2.5	x	x	x
O=C(NCc1nnc(SCc2ccc(F)cc2)n1-c1ccc(F)cc1)C12CC3CC(CC(C3)C1)C2	34.3*	69.9	-2.9	2.8	7.8	-9.3
NC(=O)CC(NC(=O)Cc1ccc(Br)cc1)c1ccc(NCCN2CCCC2)c([N+](=O)[O-])c1 (stereo unspecified)	34.5*	-8.8	8.3	-1.1	-0.5	-14.4
CC1CN(C(C)CO)C(=O)c2cc(NC(=O)C3CC3)ccc2OC1CN(C)S(C)(=O)=O (stereo unspecified)	x	x	18.2	x	x	x
CCc1[nH]nc2c1C(c1ccc(Br)s1)C(C#N)=C(N)O2 (stereo unspecified)	0.0	8.0	2.5	-2.4	x	x
O=C(O)CC(NC(=O)C1c2ccccc2Oc2ccccc21)c1ccc(OC2CCCC2)cc1 (stereo unspecified)	32.9*	-5.4	1.6	0.2	5.9	0.5
Cc1cc(/C=C2\SC(=S)N(C)C2=O)c(C)n1-c1ccccc1O	22.3	3.6	6.1	0.8	-2.0	x
SMILES	CCHF vOTU inh-1	Mtb betalactam	Mtb hypoxia rep	PfHsp40 rescue	RecA intein inh	CCHF vOTU inh-2
CN(C)CCCON=C(c1ccccc1)c1ccncc1	x	x	7.8	x	x	x
O=C(NN=Cc1cccnc1)/C(=C\c1cccs1)NC(=O)c1ccccc1	x	x	-2.3	x	x	x
O=C1c2ccccc2C(=O)c2c1cccc2-n1nnc2ccccc21	-6.9	0.9	1.3	-0.2	0.7	x
Cc1ccc(S(=O)(=O)N2C(c3cccc(Cl)c3)CC=C(C(=O)O)C2c2ccccc2F)cc1 (stereo unspecified)	x	x	12.5	x	x	x
N#CC(=NNc1cccc(Cl)c1)C(=O)c1ccccc1	x	x	4.4	x	x	x
CCn1nnc(-c2ccccc2NC(=O)c2cccc(-n3cnnn3)c2)n1	-12.0	1.8	8.7	1.6	0.1	x
Cc1cc(Nc2ccccc2)nn1C(=O)c1ccc(Br)cc1	-0.1	44.5	2.9	1.9	-9.6	x
CC(C)C1NC2(C(=O)c3ccccc3C2=O)C2C(=O)N(c3ccc(F)cc3)C(=O)C12 (stereo unspecified)	52.0*	2.3	2.3	-0.3	-1.0	-21.6
